Source: article PMC7862700, “An all-to-all approach to the identification of sequence-specific readers for epigenetic DNA modifications on cytosine”

Legend:
Test in all cases: DAPPL (digital affinity profiling via proximity ligation, sequencing); 10 mM Tris-HCl pH 7.5, 50 mM NaCl, 1 mM DTT, 4% glycerol, room temperature, 30 min; GST-TFs on glutathione beads, 16-mer random dsDNA library, 0.1% formaldehyde crosslink after washing; high values mean tight binding
Settings in all cases: protein: recombinant; tags: N-terminal GST; dsDNA, one strand shown
[1] = biological target: T1, FLI1 (Homo sapiens, UniProt Q01543 1-452)
T1 sequence: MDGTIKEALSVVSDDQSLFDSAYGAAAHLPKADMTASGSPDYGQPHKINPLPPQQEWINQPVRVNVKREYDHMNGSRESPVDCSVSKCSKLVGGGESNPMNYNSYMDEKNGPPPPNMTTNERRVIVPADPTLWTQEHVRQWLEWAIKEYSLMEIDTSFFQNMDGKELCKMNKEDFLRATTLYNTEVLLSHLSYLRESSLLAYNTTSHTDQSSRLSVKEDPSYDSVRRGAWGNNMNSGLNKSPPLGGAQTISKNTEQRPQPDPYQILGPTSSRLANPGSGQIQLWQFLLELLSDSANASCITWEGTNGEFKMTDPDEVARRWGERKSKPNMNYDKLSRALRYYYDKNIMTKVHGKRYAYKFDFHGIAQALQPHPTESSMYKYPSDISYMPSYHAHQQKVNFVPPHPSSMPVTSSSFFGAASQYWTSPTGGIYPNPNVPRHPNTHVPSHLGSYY
How it was run: (§1)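 Binding signal is each hexamer's read frequency for a factor divided by its frequency in the tag-only sample. The factors were GST-fused human transcription factors from yeast, captured on glutathione beads, DNA-barcoded and pooled with that sample. Pools were incubated with 200 nmole of a random double-stranded 16-mer DNA library in Tris/NaCl/DTT/glycerol buffer at room temperature for 30 min, then washed, crosslinked with 0.1% formaldehyde, proximity-ligated with BsaI/T4 ligase (1 h, 37 °C), PCR-amplified and sequenced on an Illumina NextSeq500.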

[2] = biological target: T2, ELK1 (Homo sapiens, UniProt P19419 1-428)
T2 sequence: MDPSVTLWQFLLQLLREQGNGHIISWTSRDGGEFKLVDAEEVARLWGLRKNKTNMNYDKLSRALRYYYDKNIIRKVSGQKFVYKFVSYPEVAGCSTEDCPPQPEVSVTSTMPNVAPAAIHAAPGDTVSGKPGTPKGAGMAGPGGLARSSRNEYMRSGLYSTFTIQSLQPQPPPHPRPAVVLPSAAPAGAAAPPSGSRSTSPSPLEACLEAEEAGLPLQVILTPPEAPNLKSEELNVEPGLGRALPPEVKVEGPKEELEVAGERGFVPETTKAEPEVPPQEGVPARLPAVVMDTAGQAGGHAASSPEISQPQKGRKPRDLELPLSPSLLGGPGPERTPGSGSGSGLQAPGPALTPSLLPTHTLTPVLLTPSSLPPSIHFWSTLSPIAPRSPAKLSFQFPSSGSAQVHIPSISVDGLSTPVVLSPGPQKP
How it was run: as §1

[3] = biological target: T3, GABPA (Homo sapiens, UniProt Q06546 1-454)
T3 sequence: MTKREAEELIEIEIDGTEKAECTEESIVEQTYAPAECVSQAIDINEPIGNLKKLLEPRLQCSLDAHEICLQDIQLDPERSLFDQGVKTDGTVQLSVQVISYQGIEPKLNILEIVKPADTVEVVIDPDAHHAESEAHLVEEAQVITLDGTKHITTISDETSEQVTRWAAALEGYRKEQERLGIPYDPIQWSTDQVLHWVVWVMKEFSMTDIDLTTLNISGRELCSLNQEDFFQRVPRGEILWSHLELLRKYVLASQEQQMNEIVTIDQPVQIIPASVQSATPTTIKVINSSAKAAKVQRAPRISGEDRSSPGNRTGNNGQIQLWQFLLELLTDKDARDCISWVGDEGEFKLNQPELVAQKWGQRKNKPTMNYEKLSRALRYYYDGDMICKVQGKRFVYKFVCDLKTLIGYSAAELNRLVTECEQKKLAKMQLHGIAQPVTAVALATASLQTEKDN
How it was run: as §1

[4] = biological target: T4, ERG (Homo sapiens, UniProt P11308 1-479)
T4 sequence: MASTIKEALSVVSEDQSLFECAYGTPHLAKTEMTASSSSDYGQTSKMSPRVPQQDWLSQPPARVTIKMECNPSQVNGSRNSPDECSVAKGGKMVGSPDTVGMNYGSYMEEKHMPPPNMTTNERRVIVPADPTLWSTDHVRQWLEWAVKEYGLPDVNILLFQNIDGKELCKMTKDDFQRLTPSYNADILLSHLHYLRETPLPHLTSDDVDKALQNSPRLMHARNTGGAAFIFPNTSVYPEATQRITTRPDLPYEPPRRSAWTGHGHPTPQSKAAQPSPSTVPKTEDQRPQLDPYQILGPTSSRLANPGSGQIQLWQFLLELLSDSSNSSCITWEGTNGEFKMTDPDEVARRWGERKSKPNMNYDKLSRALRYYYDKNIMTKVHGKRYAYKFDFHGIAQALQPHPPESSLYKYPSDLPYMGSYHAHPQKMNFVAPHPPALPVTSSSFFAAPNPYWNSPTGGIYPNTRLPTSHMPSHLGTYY
How it was run: as §1

[5] = biological target: ELF1 (Homo sapiens, UniProt P32519 1-619)
How it was run: as §1

[6] = biological target: T5, EHF (Homo sapiens, UniProt Q9NZC4 1-300)
T5 sequence: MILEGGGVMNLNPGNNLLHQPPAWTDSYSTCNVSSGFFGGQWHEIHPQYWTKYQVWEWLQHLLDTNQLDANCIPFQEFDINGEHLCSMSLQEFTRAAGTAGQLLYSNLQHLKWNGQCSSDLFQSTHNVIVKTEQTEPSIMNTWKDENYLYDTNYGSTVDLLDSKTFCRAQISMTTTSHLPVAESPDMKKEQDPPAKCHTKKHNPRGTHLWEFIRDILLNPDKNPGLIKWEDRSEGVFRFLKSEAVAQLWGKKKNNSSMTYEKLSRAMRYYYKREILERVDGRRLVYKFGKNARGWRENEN
How it was run: as §1

[7] = biological target: SPI1 (Homo sapiens, UniProt P17947 1-270)
How it was run: as §1

[8] = biological target: SPIB (Homo sapiens, UniProt Q01892 1-262)
How it was run: as §1

[9] = biological target: T6, ELK3 (Homo sapiens, UniProt P41970 1-407)
T6 sequence: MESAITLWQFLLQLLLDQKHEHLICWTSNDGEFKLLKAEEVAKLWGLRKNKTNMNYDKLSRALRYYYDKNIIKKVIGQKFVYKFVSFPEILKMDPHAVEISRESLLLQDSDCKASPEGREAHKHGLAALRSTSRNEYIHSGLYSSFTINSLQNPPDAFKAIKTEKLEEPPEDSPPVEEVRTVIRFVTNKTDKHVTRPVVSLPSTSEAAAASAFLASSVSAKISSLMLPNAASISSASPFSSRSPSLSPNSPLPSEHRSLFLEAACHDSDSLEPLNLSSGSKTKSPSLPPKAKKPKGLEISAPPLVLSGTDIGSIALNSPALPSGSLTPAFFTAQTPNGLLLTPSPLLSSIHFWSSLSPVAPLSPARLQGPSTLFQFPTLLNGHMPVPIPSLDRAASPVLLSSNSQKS
How it was run: as §1

Sequence of SPIB (Q01892 whole entry): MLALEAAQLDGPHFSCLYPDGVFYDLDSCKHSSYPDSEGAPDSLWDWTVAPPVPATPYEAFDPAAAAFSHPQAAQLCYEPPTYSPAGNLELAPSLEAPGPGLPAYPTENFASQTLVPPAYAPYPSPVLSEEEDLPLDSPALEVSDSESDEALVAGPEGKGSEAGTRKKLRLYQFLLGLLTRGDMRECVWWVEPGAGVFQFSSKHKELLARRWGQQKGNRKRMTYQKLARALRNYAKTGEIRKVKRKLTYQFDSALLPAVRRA
Sequence of ELF1 (P32519 whole entry): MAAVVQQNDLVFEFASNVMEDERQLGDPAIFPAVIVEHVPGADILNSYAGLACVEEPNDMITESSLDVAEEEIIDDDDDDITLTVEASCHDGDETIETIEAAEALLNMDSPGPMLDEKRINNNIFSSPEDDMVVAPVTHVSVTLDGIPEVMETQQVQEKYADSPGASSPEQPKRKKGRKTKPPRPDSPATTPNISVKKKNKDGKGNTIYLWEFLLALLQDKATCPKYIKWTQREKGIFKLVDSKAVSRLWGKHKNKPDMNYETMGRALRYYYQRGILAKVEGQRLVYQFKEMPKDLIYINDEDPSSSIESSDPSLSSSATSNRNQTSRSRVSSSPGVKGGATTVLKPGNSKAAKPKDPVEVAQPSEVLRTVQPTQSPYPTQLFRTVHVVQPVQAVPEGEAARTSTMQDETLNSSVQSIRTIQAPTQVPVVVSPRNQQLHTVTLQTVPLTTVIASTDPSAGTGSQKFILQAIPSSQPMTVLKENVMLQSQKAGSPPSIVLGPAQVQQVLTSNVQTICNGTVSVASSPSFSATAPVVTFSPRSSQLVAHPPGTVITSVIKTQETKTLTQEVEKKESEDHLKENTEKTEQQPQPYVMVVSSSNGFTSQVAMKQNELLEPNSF

Row | Sequence | binding signal [1] | binding signal [2] | binding signal [3] | binding signal [4] | binding signal [5] | binding signal [6] | binding signal [7] | binding signal [8] | binding signal [9]
1 | CTGCAA | 1.29 fold enrichment (6-mer frequency, TF over GST control) | 1.3 fold enrichment (6-mer frequency, TF over GST control) | 1.2 fold enrichment (6-mer frequency, TF over GST control) | 1.23 fold enrichment (6-mer frequency, TF over GST control) | 1.36 fold enrichment (6-mer frequency, TF over GST control) | 1.2 fold enrichment (6-mer frequency, TF over GST control) | 1.31 fold enrichment (6-mer frequency, TF over GST control) | 1.27 fold enrichment (6-mer frequency, TF over GST control) | 1.33 fold enrichment (6-mer frequency, TF over GST control)
2 | CATATT | 1.22 fold enrichment (6-mer frequency, TF over GST control) | 1.17 fold enrichment (6-mer frequency, TF over GST control) | 1.27 fold enrichment (6-mer frequency, TF over GST control) | 1.26 fold enrichment (6-mer frequency, TF over GST control) | 1.24 fold enrichment (6-mer frequency, TF over GST control) | 1.17 fold enrichment (6-mer frequency, TF over GST control) | 1.27 fold enrichment (6-mer frequency, TF over GST control) | 1.28 fold enrichment (6-mer frequency, TF over GST control) | 1.17 fold enrichment (6-mer frequency, TF over GST control)
3 | TCTAGT | 1.05 fold enrichment (6-mer frequency, TF over GST control) | 1.12 fold enrichment (6-mer frequency, TF over GST control) | 1.17 fold enrichment (6-mer frequency, TF over GST control) | 1.1 fold enrichment (6-mer frequency, TF over GST control) | 1.12 fold enrichment (6-mer frequency, TF over GST control) | 1.08 fold enrichment (6-mer frequency, TF over GST control) | 1.03 fold enrichment (6-mer frequency, TF over GST control) | 1.08 fold enrichment (6-mer frequency, TF over GST control) | 1.05 fold enrichment (6-mer frequency, TF over GST control)
4 | TCGACT | 1.33 fold enrichment (6-mer frequency, TF over GST control) | 1.34 fold enrichment (6-mer frequency, TF over GST control) | 1.3 fold enrichment (6-mer frequency, TF over GST control) | 1.35 fold enrichment (6-mer frequency, TF over GST control) | 1.43 fold enrichment (6-mer frequency, TF over GST control) | 1.39 fold enrichment (6-mer frequency, TF over GST control) | 1.42 fold enrichment (6-mer frequency, TF over GST control) | 1.39 fold enrichment (6-mer frequency, TF over GST control) | 1.47 fold enrichment (6-mer frequency, TF over GST control)
5 | CCAATC | 1.21 fold enrichment (6-mer frequency, TF over GST control) | 1.14 fold enrichment (6-mer frequency, TF over GST control) | 1.2 fold enrichment (6-mer frequency, TF over GST control) | 1.12 fold enrichment (6-mer frequency, TF over GST control) | 1.23 fold enrichment (6-mer frequency, TF over GST control) | 1 fold enrichment (6-mer frequency, TF over GST control) | 1.14 fold enrichment (6-mer frequency, TF over GST control) | 1.1 fold enrichment (6-mer frequency, TF over GST control) | 1.22 fold enrichment (6-mer frequency, TF over GST control)
6 | CTTTGG | 1.15 fold enrichment (6-mer frequency, TF over GST control) | 1.12 fold enrichment (6-mer frequency, TF over GST control) | 1.21 fold enrichment (6-mer frequency, TF over GST control) | 1.07 fold enrichment (6-mer frequency, TF over GST control) | 1.17 fold enrichment (6-mer frequency, TF over GST control) | 1.11 fold enrichment (6-mer frequency, TF over GST control) | 1.21 fold enrichment (6-mer frequency, TF over GST control) | 1.04 fold enrichment (6-mer frequency, TF over GST control) | 1.13 fold enrichment (6-mer frequency, TF over GST control)
7 | ATTGTA | 1.22 fold enrichment (6-mer frequency, TF over GST control) | 1.33 fold enrichment (6-mer frequency, TF over GST control) | 1.17 fold enrichment (6-mer frequency, TF over GST control) | 1.19 fold enrichment (6-mer frequency, TF over GST control) | 1.24 fold enrichment (6-mer frequency, TF over GST control) | 1.22 fold enrichment (6-mer frequency, TF over GST control) | 1.09 fold enrichment (6-mer frequency, TF over GST control) | 1.24 fold enrichment (6-mer frequency, TF over GST control) | 1.27 fold enrichment (6-mer frequency, TF over GST control)
